Reference: PubChem BioAssay AID1159580 (chemical genetic matrix, 2015)
Several values for one entry are separate records, joined by “and”; a condition that tells them apart may be missing. Identical values can stand only once. Hit rate of the full screen: of about 5,500 compounds, about 2,000 (36%) were called active. Inconclusive results (about 18%) are left out. No stated cut-off is given here; in the data, active means normalized growth mostly below about 0.91 (no sharp cut-off); inconclusive means no clear call, values can overlap the other calls; inactive means mostly above about 0.92. The list shows a part of the results.

Experiment: chemical genetic growth profiling, strain panel (AID 1159580);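 further: tested at 20 µM; growth read once vehicle control cultures reached saturation at 30 °C; 1 = growth at the plate median or of vehicle wells; lower values mean less growth of the strain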
Settings: growth OD

Measured: normalized growth

O=c1[nH]c2ccccc2n1C1CCN(CCCC(c2ccc(F)cc2)c2ccc(F)cc2)CC1
active: S. cerevisiae deletion strains, locus YLL001W, strain dnm1, hits give low values 0.893 | S. cerevisiae deletion strains, locus YLR320W, strain mms22, hits give low values 0.784 | S. cerevisiae deletion strains, locus YMR058W, strain fet3, hits give low values 0.897 | S. cerevisiae deletion strains, locus YMR205C, strain PFK2, hits give low values 0.859 | S. cerevisiae deletion strains, locus YNL248C, strain rpa49, hits give low values 0.878 | S. cerevisiae deletion strains, locus YOR001W, strain rrp6, hits give low values 0.817 | S. cerevisiae deletion strains, locus YOR083W, strain WHI5, hits give low values 0.857 | S. cerevisiae deletion strains, locus YOR270C, strain vph1, hits give low values 0.449 | S. cerevisiae deletion strains, locus YOR290C, strain snf2, hits give low values 0.638
inactive: S. cerevisiae deletion strains, locus YJR075W, strain HOC1, hits give low values 0.954 and 0.993 | S. cerevisiae deletion strains, locus YKL009W, strain mrt4, hits give low values 0.963 | S. cerevisiae deletion strains, locus YKL068W, hits give low values 0.993 | S. cerevisiae deletion strains, locus YKL085W, strain MDH1 (second series), hits give low values 0.99 | S. cerevisiae deletion strains, locus YKL085W, strain MDH1, hits give low values 0.99 | S. cerevisiae deletion strains, locus YKL160W, strain elf1, hits give low values 0.914 | S. cerevisiae deletion strains, locus YKL190W, strain CNB1, hits give low values 0.974 | S. cerevisiae deletion strains, locus YKR001C, strain vps1, hits give low values 0.939 | S. cerevisiae deletion strains, locus YKR026C, strain gcn3, hits give low values 1.03 | S. cerevisiae deletion strains, locus YKR091W, strain srl3, hits give low values 1.01 | S. cerevisiae deletion strains, locus YLL026W, hits give low values 0.988 | S. cerevisiae deletion strains, locus YLL041C, strain sdh2, hits give low values 1.02 | S. cerevisiae deletion strains, locus YLR027C, strain aat2, hits give low values 0.927 | S. cerevisiae deletion strains, locus YLR039C, strain RIC1, hits give low values 1.02 | S. cerevisiae deletion strains, locus YLR058C, strain SHM2, hits give low values 0.977 | S. cerevisiae deletion strains, locus YLR102C, strain apc9, hits give low values 0.993 | S. cerevisiae deletion strains, locus YLR113W, strain HOG1, hits give low values 0.967 | S. cerevisiae deletion strains, locus YLR221C, strain rsa3, hits give low values 0.932 | S. cerevisiae deletion strains, locus YLR258W, strain gsy2, hits give low values 0.981 | S. cerevisiae deletion strains, locus YLR262C, strain YPT6 (second series), hits give low values 1.06 | S. cerevisiae deletion strains, locus YLR262C, strain YPT6, hits give low values 1.04 | S. cerevisiae deletion strains, locus YLR268W, strain sec22, hits give low values 0.98 | S. cerevisiae deletion strains, locus YLR330W, strain CHS5, hits give low values 0.995 | S. cerevisiae deletion strains, locus YLR342W, strain FKS1 (second series), hits give low values 0.94 | S. cerevisiae deletion strains, locus YLR342W, strain FKS1, hits give low values 0.936 | S. cerevisiae deletion strains, locus YLR357W, strain rsc2, hits give low values 0.877 | S. cerevisiae deletion strains, locus YLR370C, strain arc18, hits give low values 0.962 | S. cerevisiae deletion strains, locus YLR371W, strain rom2, hits give low values 0.989 | S. cerevisiae deletion strains, locus YLR384C, strain iki3, hits give low values 1.04 | S. cerevisiae deletion strains, locus YLR418C, strain cdc73, hits give low values 0.921 | S. cerevisiae deletion strains, locus YML016C, strain PPZ1, hits give low values 0.992 | S. cerevisiae deletion strains, locus YML032C, strain rad52, hits give low values 0.972 | S. cerevisiae deletion strains, locus YML120C, strain ndi1, hits give low values 0.939 | S. cerevisiae deletion strains, locus YML124C, strain tub3, hits give low values 1 | S. cerevisiae deletion strains, locus YMR078C, strain ctf18, hits give low values 0.983 | S. cerevisiae deletion strains, locus YMR125W, strain sto1, hits give low values 0.995 | S. cerevisiae deletion strains, locus YMR129W, hits give low values 0.966 | S. cerevisiae deletion strains, locus YMR223W, strain ubp8, hits give low values 0.978 | S. cerevisiae deletion strains, locus YMR231W, strain pep5, hits give low values 1.02 | S. cerevisiae deletion strains, locus YMR263W, strain SAP30, hits give low values 0.986 and 0.997 | S. cerevisiae deletion strains, locus YMR307W, strain GAS1, hits give low values 1.04 and 0.999 | S. cerevisiae deletion strains, locus YNL067W, strain RPL9B, hits give low values 0.987 | S. cerevisiae deletion strains, locus YNL071W, strain lat1, hits give low values 1.01 | S. cerevisiae deletion strains, locus YNL128W, strain TEP1, hits give low values 0.965 | S. cerevisiae deletion strains, locus YNL153C, strain GIM3, hits give low values 0.974 | S. cerevisiae deletion strains, locus YNL183C, strain NPR1, hits give low values 0.937 | S. cerevisiae deletion strains, locus YNL197C, strain WHI3, hits give low values 1.1 | S. cerevisiae deletion strains, locus YNL209W, strain ssb2, hits give low values 1.02 | S. cerevisiae deletion strains, locus YNL224C, strain SQS1, hits give low values 1.01 | S. cerevisiae deletion strains, locus YNL233W, strain BNI4, hits give low values 0.985 | S. cerevisiae deletion strains, locus YNL250W, strain rad50, hits give low values 0.986 | S. cerevisiae deletion strains, locus YNL271C, strain bni1, hits give low values 1.01 | S. cerevisiae deletion strains, locus YNL298W, strain CLA4, hits give low values 1.01 | S. cerevisiae deletion strains, locus YNL307C, strain MCK1, hits give low values 0.927 | S. cerevisiae deletion strains, locus YNL322C, strain KRE1 (second series), hits give low values 1.03 | S. cerevisiae deletion strains, locus YNL322C, strain KRE1, hits give low values 0.99 | S. cerevisiae deletion strains, locus YNR049C, strain mso1, hits give low values 0.991 | S. cerevisiae deletion strains, locus YNR052C, strain pop2, hits give low values 0.996 | S. cerevisiae deletion strains, locus YOL006C, strain TOP1, hits give low values 0.848 | S. cerevisiae deletion strains, locus YOL012C, strain htz1 0.998 | S. cerevisiae deletion strains, locus YOL147C, strain pex11, hits give low values 1 | S. cerevisiae deletion strains, locus YOR061W, strain CKA2, hits give low values 0.972 | S. cerevisiae deletion strains, locus YOR069W, strain VPS5, hits give low values 0.991 | S. cerevisiae deletion strains, locus YOR070C, strain gyp1, hits give low values 0.963 | S. cerevisiae deletion strains, locus YOR080W, strain dia2, hits give low values 1 | S. cerevisiae deletion strains, locus YOR083W, strain WHI5 (second series), hits give low values 0.874 | S. cerevisiae deletion strains, locus YOR106W, strain vam3, hits give low values 0.92 | S. cerevisiae deletion strains, locus YOR136W, strain idh2, hits give low values 0.986 | S. cerevisiae deletion strains, locus YOR144C, strain elg1, hits give low values 1 | S. cerevisiae deletion strains, locus YOR184W, strain ser1, hits give low values 0.894 | S. cerevisiae deletion strains, locus YOR231W, strain MKK1, hits give low values 0.984 | S. cerevisiae deletion strains, locus YOR265W, strain rbl2, hits give low values 0.992 | S. cerevisiae deletion strains, locus YOR316C, strain cot1, hits give low values 0.995 | S. cerevisiae deletion strains, locus YPL051W, strain arl3, hits give low values 0.954 | S. cerevisiae deletion strains, locus YPL055C, strain LGE1, hits give low values 0.924 | S. cerevisiae deletion strains, locus YPL078C, strain atp4, hits give low values 0.956 | S. cerevisiae deletion strains, locus YPL106C, strain sse1, hits give low values 1.07 | S. cerevisiae deletion strains, locus YPL240C, strain hsp82, hits give low values 1.02 | S. cerevisiae deletion strains, locus YPL241C, strain CIN2, hits give low values 0.986 and 1 | S. cerevisiae deletion strains, locus YPL256C, strain CLN2, hits give low values 0.965 | S. cerevisiae deletion strains, locus YPR119W, strain clb2, hits give low values 0.995 | S. cerevisiae deletion strains, locus YPR141C, strain kar3, hits give low values 0.996 | S. cerevisiae deletion strains, locus YPR163C, strain tif3, hits give low values 1 | S. cerevisiae deletion strains, locus YPR167C, strain met16, hits give low values 0.986 | S. cerevisiae deletion strains, strain wtn01, hits give low values 0.989 | S. cerevisiae strains, strain wild type, hits give low values 0.993
